Laboratory results taken from PubChem BioAssay (NCI).
The panel holds about 79,000 compounds, 15% with a hit somewhere; the sample as a whole holds those more often. Rule as the data show it: active = growth inhibition above about 70%; inactive = the rest.

How the values were obtained:
[1] = NCI Yeast Anticancer Drug Screen. Data for the rad50 strain (AID 155);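 also: 0% = growth of vehicle-only cultures of the same strain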; settings: S. cerevisiae rad50 strain growth inhibition; at 50.0 µM; hits give high values
How it was run: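 Cells are treated with compound, grown, and their growth is then scored against vehicle-only cultures of the same repair-deficient yeast strain.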

[2] = NCI Yeast Anticancer Drug Screen. Data for the sgs1 mgt1 strain (AID 161);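 also: 0% = growth of cultures given vehicle only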; settings: S. cerevisiae sgs1 mgt1 strain, at 50.0 µM, hits give high values
How it was run: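 Inhibition of yeast growth, normalised to vehicle-treated controls, is reported for a strain bearing genetic alterations in DNA damage repair.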

[3] = NCI Yeast Anticancer Drug Screen. Data for the cln2 rad14 strain (AID 165);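 also: 0% = growth equal to vehicle treated cultures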; settings: S. cerevisiae cln2 rad14 strain, at 50.0 µM, hits give high values
How it was run: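 Each compound was tested on cln2 rad14 yeast. Inhibition of growth was calculated against vehicle-exposed controls.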

[4] = NCI Yeast Anticancer Drug Screen. Data for the bub3 strain (AID 167); settings: S. cerevisiae bub3 mutant strain, at 50.0 µM, hits give high values
How it was run: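 Part of a panel of yeast mutants defective in DNA damage repair or cell cycle regulation. Each strain is grown with compound, and inhibition is calculated relative to solvent-treated cultures.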

[5] = NCI Yeast Anticancer Drug Screen. Data for the mlh1 rad18 strain (AID 175); settings: S. cerevisiae mlh1 rad18 strain growth inhibition; at 50.0 µM; hits give high values
How it was run: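 Vehicle-treated cultures served as the reference for growth inhibition in a yeast strain carrying DNA damage repair alterations exposed to each compound.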

[6] = NCI Yeast Anticancer Drug Screen. Data for the mec2-1 strain (AID 157); settings: S. cerevisiae mec2-1 strain, at 50.0 µM, hits give high values
How it was run: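 Vehicle-treated cultures served as reference for growth inhibition of compound-exposed mec2-1 yeast.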

Measured: growth inhibition

CC[N+](C)(CC)CCO
inactive: [1] 13.7% | [2] 4.4% | [3] 10.7% | [4] 2.9% | [5] 5.05%

COc1ccc(NC(=O)CCl)cc1
inactive: [1] 29.7% | [2] 24.4% | [3] 17.9% | [5] 23.6%

CC(=O)c1sc2c(c1OC(=O)c1ccc(Cl)cc1Cl)c(=O)n(-c1ccccc1)c(=S)n2-c1ccccc1
inactive: [1] -3.95% | [2] -19.4% | [3] -5.65% | [4] -6.55% | [5] -3.85%

COc1ccc(/C=C/c2cccc[n+]2C)cc1
inactive: [1] 1.35% | [2] -7.1% | [3] 0.55% | [4] -9.9% | [5] -11.2%

O=C(O)CCC(=O)OC(C1CO1)C(OC(=O)CCC(=O)O)C1CO1 (configuration not stated)
inactive: [1] -0.85% | [2] -7.3% | [3] 3.3% | [4] -11.6% | [5] -44.7%

CC1(O)CCCCC1O (configuration not stated)
inactive: [1] -8.1% | [2] -8.3% | [3] -20.9% | [4] -13.8% | [5] -15.3%

CC(=O)OCCO
inactive: [1] 9.6% | [2] -9.65% | [3] -6.35% | [4] -41.8% | [5] 17.6%

CN1C(=O)CN2CCc3ccccc3C2c2cc(Cl)ccc21 (configuration not stated)
inactive: [1] 33.3% | [6] 26.4% | [2] 47.6% | [3] 22.1% | [5] 42.1%

C=CC(O)CCC (configuration not stated)
inactive: [1] -8.4% | [6] -41% | [2] -16.8% | [3] 1.3% | [5] -2.7%

COC(=O)c1cccnc1
inactive: [1] 6.65% | [2] -0.35% | [3] 7.2% | [4] -23.8% | [5] -1.2%

Nc1ncnc2[nH]ncc12
inactive: [1] -0.9% | [2] 37% | [3] -2.6% | [4] 4.7% | [5] 14.1%

O=C(c1ccc(Cl)cc1)c1ccccc1Cl
inactive: [1] 37.9% | [2] 41.3% | [3] -41.1% | [4] 25% | [5] 19%

COc1cccc(COC(=O)Nc2ccccc2)c1OC
inactive: [1] 29.9% | [2] 29.7% | [3] 21.5% | [4] 42.5% | [5] 0.65%

O=C1Cc2ccccc2C(=O)O1
inactive: [1] 25.9% | [2] 1.95% | [3] -22.1% | [4] -5.15% | [5] 15.6%

C[C@@H](c1ccccc1)[C@@H](C(=O)O)c1ccccc1
inactive: [1] 8.3% | [2] 8.3% | [3] -38.6% | [4] -5.65% | [5] 29.7%

COc1cc(/C=C/C(=O)c2ccccc2)cc(OC)c1OC
inactive: [1] -4.7% | [2] -3% | [3] 34.5% | [4] -18.1% | [5] -2.3%

N#Cc1c(N)sc(=S)c2c1CCCC2
inactive: [1] 9.65% | [2] 29.4% | [3] 1.8% | [4] -2.05% | [5] 11.4%

CC12CC3CC1C(C(=O)O2)C3C(=O)O (configuration not stated)
inactive: [6] -27.5% | [2] -25.8% | [3] 5.85% | [4] -7.2%

COc1ccccc1N1CCN(C(=S)Nc2ccccc2)CC1
inactive: [6] -13.8% | [2] 0.8% | [3] -1.05% | [4] -2.7% | [5] 15.3%

CCC(O)CC(CC)CO (configuration not stated)
inactive: [6] -2.7% | [2] 4.4% | [3] -32.7% | [4] -12.2% | [5] -10.1%

CCN(CC)c1ccc2nc3ccc(=[N+](CC)CC)cc-3oc2c1
inactive: [2] -187% | [3] -165% | [4] -246% | [5] -258%

C/C=C/CC(C)C(O)C1C(=O)NC(CC)C(=O)N(C)CC(=O)N(C)C(CC(C)C)C(=O)NC(C(C)C)C(=O)N(C)C(CC(C)C)C(=O)NC(C)C(=O)NC(C)C(=O)N(C)C(CC(C)C)C(=O)N(C)C(CC(C)C)C(=O)N(C)C(C(C)C)C(=O)N1C (configuration not stated)
inactive: [6] 8.3% | [2] -5.45% | [3] 25.6% | [4] 22.7% | [5] 18.1%

O=C(O)CCCCNC(=O)c1ccccc1
inactive: [6] -14.4% | [2] 3.25% | [3] 12.3% | [4] -4.8% | [5] 9.4%

O=C(O)CCCC(=O)O
inactive: [6] -0.7% | [2] -22.6% | [3] -21.4% | [4] -51.6% | [5] 4.5%

NC(=S)NN=C1CCCC1
inactive: [6] -5.8% | [2] 4.75% | [3] -19.6% | [4] -2.45% | [5] 7.75%

CN(C)CCN(Cc1ccccc1)c1ccccc1
inactive: [6] -41.6% | [2] -13.6% | [3] -10.7% | [4] -20.8% | [5] -12%

OC1OC(COC(c2ccccc2)(c2ccccc2)c2ccccc2)C(O)C(O)C1O (configuration not stated)
inactive: [6] -0.95% | [2] -16.6% | [3] 14.4% | [4] -3.7% | [5] -17%

CN(C)Cc1cc(C(C)(C)CC(C)(C)C)ccc1O
inactive: [6] -3.2% | [2] 6.3% | [3] -43.9% | [4] 17.1% | [5] 42.5%

CC(O)COc1ccc(-c2ccccc2)cc1 (configuration not stated)
inactive: [6] -2.9% | [2] 33% | [3] 15.9% | [4] 28.1% | [5] 19.9%
